The campaign covered roughly 360,000 compounds. About 16,000 (4.4%) were called active. Not shown: some 9% with an inconclusive outcome. Calls come from the whole dose curve; as a rule, active = well fitted inhibition curve with a large enough effect; inconclusive = small, poorly fitted or top-dose-only effect; inactive = no such curve, though single readings can be large or run the other way. This excerpt belongs to a sample that is enriched for actives.
Target: Bromodomain adjacent to zinc finger domain protein 2B (Homo sapiens) (UniProt Q9UIF8)
Sequence (Q9UIF8 whole entry, looked up, the tested form may be a part): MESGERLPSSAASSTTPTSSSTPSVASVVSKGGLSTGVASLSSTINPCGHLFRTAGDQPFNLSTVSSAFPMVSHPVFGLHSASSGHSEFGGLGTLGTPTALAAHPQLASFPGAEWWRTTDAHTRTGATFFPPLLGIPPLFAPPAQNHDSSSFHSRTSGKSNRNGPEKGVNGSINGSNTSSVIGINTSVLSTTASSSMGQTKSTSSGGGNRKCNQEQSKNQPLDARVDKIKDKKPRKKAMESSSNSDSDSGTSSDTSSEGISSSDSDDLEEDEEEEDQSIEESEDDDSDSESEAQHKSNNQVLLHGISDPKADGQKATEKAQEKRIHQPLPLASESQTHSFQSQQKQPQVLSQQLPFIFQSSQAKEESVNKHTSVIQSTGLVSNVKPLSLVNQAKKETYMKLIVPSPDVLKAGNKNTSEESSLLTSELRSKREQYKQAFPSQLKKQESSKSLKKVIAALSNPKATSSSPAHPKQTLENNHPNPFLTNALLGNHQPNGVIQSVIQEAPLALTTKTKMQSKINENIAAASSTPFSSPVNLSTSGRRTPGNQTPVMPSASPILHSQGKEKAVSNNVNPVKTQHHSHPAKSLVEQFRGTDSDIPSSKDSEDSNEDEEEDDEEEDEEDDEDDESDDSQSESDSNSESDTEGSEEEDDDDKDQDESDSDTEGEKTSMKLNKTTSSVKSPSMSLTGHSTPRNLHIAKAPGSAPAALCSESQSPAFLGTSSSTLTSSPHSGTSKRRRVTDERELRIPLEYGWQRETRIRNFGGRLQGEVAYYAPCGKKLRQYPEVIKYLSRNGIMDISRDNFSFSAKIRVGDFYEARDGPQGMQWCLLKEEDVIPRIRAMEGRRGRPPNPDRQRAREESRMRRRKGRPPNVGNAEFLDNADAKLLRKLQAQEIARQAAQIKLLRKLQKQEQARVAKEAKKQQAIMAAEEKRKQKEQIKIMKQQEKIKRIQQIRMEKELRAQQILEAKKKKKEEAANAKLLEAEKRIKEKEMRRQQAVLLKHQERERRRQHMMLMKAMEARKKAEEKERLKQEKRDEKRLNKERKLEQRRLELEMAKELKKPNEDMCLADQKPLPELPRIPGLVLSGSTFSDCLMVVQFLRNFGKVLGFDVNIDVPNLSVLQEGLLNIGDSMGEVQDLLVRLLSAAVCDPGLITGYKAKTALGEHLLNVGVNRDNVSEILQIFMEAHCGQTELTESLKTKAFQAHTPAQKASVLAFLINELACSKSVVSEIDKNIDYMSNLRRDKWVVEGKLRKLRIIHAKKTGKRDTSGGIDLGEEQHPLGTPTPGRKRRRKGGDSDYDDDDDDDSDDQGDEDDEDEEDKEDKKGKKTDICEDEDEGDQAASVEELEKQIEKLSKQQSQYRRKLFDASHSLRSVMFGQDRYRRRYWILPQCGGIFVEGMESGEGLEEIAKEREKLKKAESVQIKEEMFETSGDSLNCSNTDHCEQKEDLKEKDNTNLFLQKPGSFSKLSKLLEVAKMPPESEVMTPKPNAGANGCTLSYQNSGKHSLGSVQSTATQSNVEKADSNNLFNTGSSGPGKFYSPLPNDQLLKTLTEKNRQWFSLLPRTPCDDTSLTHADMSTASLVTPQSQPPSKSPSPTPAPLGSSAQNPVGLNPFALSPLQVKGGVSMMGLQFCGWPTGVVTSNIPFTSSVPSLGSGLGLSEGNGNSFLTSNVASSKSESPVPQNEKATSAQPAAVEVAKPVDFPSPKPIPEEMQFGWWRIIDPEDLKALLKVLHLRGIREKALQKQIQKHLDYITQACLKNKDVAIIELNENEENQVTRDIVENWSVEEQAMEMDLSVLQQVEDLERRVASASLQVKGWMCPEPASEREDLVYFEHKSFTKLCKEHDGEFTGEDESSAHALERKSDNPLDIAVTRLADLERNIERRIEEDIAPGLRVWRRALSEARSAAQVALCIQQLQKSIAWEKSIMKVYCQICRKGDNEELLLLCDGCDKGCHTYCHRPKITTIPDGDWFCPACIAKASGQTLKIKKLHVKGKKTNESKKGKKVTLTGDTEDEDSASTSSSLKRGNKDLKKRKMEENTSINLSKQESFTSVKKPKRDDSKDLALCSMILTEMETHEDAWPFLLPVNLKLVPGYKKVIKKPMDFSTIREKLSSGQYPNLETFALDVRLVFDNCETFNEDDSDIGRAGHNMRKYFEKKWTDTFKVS
Experiment: qHTS Assay for Inhibitors of BAZ2B; note: nearly all actives have a fitted effect of over 60% in size
Conditions: AlphaScreen BAZ2B-H3K14Ac peptide displacement; series mostly up to 114 µM; activity change, negative = inhibition: at the top concentration
Text: BAZ2B (bromodomain adjacent to zinc finger domain, 2B) belongs to a family of ubiquitously expressed bromodomain containing proteins, which biological function has not yet been elucidated. […] The interaction of BAZ2B with ISWI mediated by the BAZ1 motif has recently been described. […] The protocol is based on the AlphaScreen (PerkinElmer) displacement assay developed by NCGC [5], but uses the peptide ligand Biot-H3K14Ac, a high affinity binding partner for BAZ2B, in an AlphaScreen format. Although AlphaScreen has significant advantages with its utility in a variety of epigenetic target assays, the primary screening data provided in this deposition should be used with caution due to the prevalence of screening artifacts. The top compound concentration tested was 110uM in this assay, which increases number of actives and potential artifacts. An AlphaScreen counterscreen is highly recommended to be run against any putative actives to eliminate non-specific artifacts. Alternatively, one can use other AlphaScreen assays in PubChem to filter out promiscuous hits. Eberharter, A. et al. ACF1 improves the effectiveness of nucleosome mobilization by ISWI through PHD-histone contacts. The EMBO journal 23, 4029-4039. 2004. PMID: 15457208 [2] Jones, M.H. et al. A novel family of bromodomain genes. Genomics 63, 40-45. 2000. PMID: 10662543 [3] Yasgar, et al. Compound Management for Quantitative High-Throughput Screening. JALA. 2008 Apr;13(2):79-89. PMID: 18496600 [4] Inglese, et al. Quantitative high-throughput screening: a titration-based approach that efficiently identifies biological activities in large chemical libraries. Proc Natl Acad Sci. 1;103(31):11473-8. 2006. PMID: 16864780 [5] Quinn et al. A chemiluminescence-based method for identification of histone lysine methyltransferase inhibitors. Mol Biosyst 6(5): 782-8. 2010. PMID: 20567762 [6] Baell,Holloway. New substructure filters for removal of pan assay interference compounds (PAINS) from screening libraries and for their exclusion in bioassays. J Med Chem. 53(7):2719-40. 2010. PMID: 20131845 NIH Molecular Libraries Probe Production Network [MLPCN] NIH Chemical Genomics Center [NCGC] Structural Genomics Consortium (SGC) NIH Grant: 5U54 MH084681-02
To each well of a 1,536w plate, 2ul of BAZ2B protein (final 50nM) and 1ul biotinylated histone peptide acetylated at Lys14 [b-H3(5-23)K14Ac] (final 50nM) were added in 1x PBS buffer, pH 7.4, containing 0.01% Tween-20, using a nanoliter dispenser. Formation of a protein-peptide complex proceeded at room temperature for 30 min. A Kalypsys pin-tool was employed to transfer 23 nL of library compound solution in DMSO to each well. Following a 30 min incubation of the protein-peptide complex with compounds at room temperature, a mixture of 40 ug/mL each streptavidin-coated donor and nickel chelate acceptor AlphaScreen beads (final 10 ug/mL) were added in a 1ul dispense for a final volume of 4ul. A brief centrifugation followed (1000rpm, 1 min) and were then incubated protected from the light for 20 min at room temperature. Plates were read on an EnVision multilabel plate reader using the 1,536 plate HTS AlphaScreen aperture (excitation time 80 ms, measurement time 240 ms).
% is set by controls: 0 for no effect and ±100 for the full control effect; potency is the fitted concentration of half-maximal effect.

Potency, active:
COc1cc(-c2nnc(NC(=O)C3=COCCO3)o2)cc(OC)c1OC 39.8 µM
CC(C)(C)OC(=O)NCCCCCNC(=O)c1[nH]cnc1C(=O)Nc1nccs1 31.6 µM
CC(C)C(c1nnnn1C(C)(C)C)N1CCN(Cc2cccnc2)CC1 (stereo unspecified) 56.2 µM
CC1CCN(c2oc(-c3ccccc3F)nc2C#N)CC1 14.1 µM
O=Cc1c(Nc2ccccc2Cl)nc2ccccn2c1=O 50.1 µM
CCN(CC)CCOc1ccc2c(c1)C(=NNC(=O)c1ccccn1)c1cc(OCCN(CC)CC)ccc1-2 20 µM
Cc1ccc(C2C3=C(Nc4[nH]n(-c5ccccc5)c(=O)c42)c2ccccc2C3=O)cc1 (stereo unspecified) 35.5 µM
COC(=O)C1=C(C)N(C(C)c2ccccc2)C(=O)/C1=C\c1ccco1 (stereo unspecified) 20 µM
Clc1ccc(CSc2nncn3c2cc2occc23)cc1 44.7 µM
COc1ccc(OC)c2[nH]c(=O)c(CCNC(=O)C(=O)c3c[nH]c4ccccc34)cc12 56.2 µM

Activity change, negative = inhibition, inactive:
O=C(Cc1ccccc1)n1nc(-c2ccccc2)nc1NCc1ccco1 11.8%
CC(=O)c1ccc(NC(=O)CSc2c(C(C)C)cnc3c2c(=O)n(C)c(=O)n3C)cc1 4.33%
Cc1ccc(F)cc1S(=O)(=O)N1CCC(c2nc3ccccc3s2)CC1 0.45%
CCC(=O)N1CCc2cc(Br)cc(S(=O)(=O)NCc3ccc(Cl)cc3)c21 -12.3%
O=c1ccnc(Nc2ccc(Cl)cc2)[nH]1 5.51%
CCOC(=O)c1ccc(NC(=O)c2nc[nH]c2C(=O)NCc2ccccc2)cc1 3.08%
COc1ccc(-c2c(C#Cc3ccccc3)c3ccccc3n2C)cc1 84%
Cc1ccc(NC(=O)Cn2c(=O)n(-c3ccccc3)c(=O)c3c4c(sc32)CCCC4)cc1 -2.88%
CN1CCN(CC(=O)Nc2cccc([N+](=O)[O-])c2)CC1 6.3%
CCN(CC)CCNC(=O)c1cc2c(=O)oc3ccc(C)cc3c2s1 -4.73%
COc1ccc(/C=C/c2noc(-c3ccccc3O)n2)cc1OC 4.53%
CCOC(=O)c1ccc2c(c1)N(Cc1cccc(OC)c1)C(=O)c1ccccc1S2(=O)=O 4.73%
CCOC(=O)c1csc(NC(=O)Nc2cccc(OC)c2)n1 -4.77%
Fc1ccc(-c2nn(-c3ccccc3Cl)c3c2cnc2ccccc23)cc1 -26.2%
N#Cc1ccc(CSc2nnc3ccccn23)cc1 -0.806%
O=c1[nH]c2cc(Br)ccc2n2cccc12 -1.35%
COC(=O)c1cnc(N2CCN(c3ccccc3OC)CC2)c2ccccc12 42.6%
CCc1nnc(NS(=O)(=O)c2ccc(NS(=O)(=O)c3ccccc3)cc2)s1 -30.5%
COc1ccc(NC(=O)c2cnc(NS(=O)(=O)c3ccccc3)nc2)cc1 1.25%
O=c1n(Cc2cccc(C(F)(F)F)c2)c2ccccc2c2nc(-c3ccccc3)nn12 -0.6%
CC(=O)c1cccc(NC(=O)c2nc(-c3ccccc3)n(-c3cccc(C)c3)n2)c1 -9.48%
Cc1c(Cl)cccc1NC(=O)c1noc2c1CCCC2 30%
Cc1ccccc1CNC(=O)C(=O)NCC(c1cccs1)S(=O)(=O)c1cccs1 (stereo unspecified) -7.59%
COc1ccc(C(=O)N(Cc2ccc(N(C)C)cc2)C2CCS(=O)(=O)C2)cc1 (stereo unspecified) -30.6%
CCCCCn1c(CCCNC(=O)c2ccccc2OC)nc2ccccc21 -12.8%
CCOC(=O)c1ccc(NC(=O)c2csc3c2CCCCC3)cc1 -0.642%
CCCCS(=O)(=O)c1oc(-c2cccs2)nc1S(=O)(=O)c1ccccc1 -1.72%
O=C(CCn1c(=O)c2ccccc2n(Cc2ccc(Cl)cc2)c1=O)NCc1ccc2c(c1)OCO2 2.09%
Cc1cc(C)c2c(-c3ccc(F)cc3)c(C#N)c(=O)n(C)c2n1 -1.61%
Cc1ccnc(N2CCCC(C(=O)NC3CC3)C2)n1 (stereo unspecified) 1.89%
COC(=O)c1ccccc1NC(=O)c1cnn(-c2ccc(F)cc2)c1-n1cccc1 -14.4%
CCc1ccc(-n2nc(C)c3c(C)cc(=O)n(CC(=O)Nc4ccc(F)cc4C)c32)cc1 -2.03%
CC(=O)Nc1cccc(Oc2cc(C#N)c(C#N)cc2N2CCOCC2)c1 6.72%
COc1ccc(C2C(C(C)=O)=C(O)C(=O)N2Cc2cccnc2)cc1 (stereo unspecified) -37.3%
N#C/C(=C\c1ccccc1C(F)(F)F)C(=O)Nc1ccccc1F 6.18%
CCCC(=O)Nc1ccc(NC(=O)c2sc3ccccc3c2Cl)cc1 -3.87%
CCc1cnc2c(c1SCC(=O)N1CCC(C)CC1)c(=O)n(C)c(=O)n2C -4.76%
CCc1ccc(CNCc2c(C(=O)O)n(Cc3ccc(F)cc3Cl)c3cc(OC)ccc23)cc1 -4.3%
COc1ccc(-c2csc(NC(=O)COC(=O)Cc3ccc(Cl)cc3Cl)n2)cc1 -0.543%
O=c1cc(CSc2ncn[nH]2)[nH]c2ccc(F)cc12 5.18%
Cc1ccccc1NC(=O)c1ccccc1NS(=O)(=O)c1cccc2cccnc12 -10.2%

Source: PubChem BioAssay AID504333 (National Center for Advancing Translational Sciences (NCATS), 2011)
